Here are results for 97 compounds from PubChem BioAssay AID434973 (Sanford-Burnham Center for Chemical Genomics, 2010).

Out of some 330,000 compounds screened, about 4,900 (1.5%) were called active. The sample holds actives, similar compounds and a random draw of the others, so the mix is not that of the screen.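 Rule for the calls: active = inhibition above about 50% at the single test dose (limit read from the data); inactive = the rest.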

This assay deals with Sentrin-specific protease 7 (Homo sapiens) (UniProt Q9BQF6). Description: SENP7 protease inhibitors, primary screen, biochemical, luminescence, uHTS (AID 434973).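 Note: plate controls were DMSO with enzyme for no effect and no enzyme buffer wells for full effect.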 The following applies: recombinant SENP7, Z-RLRGG-aminoluciferin luminescence, 40 min; at 5 µM; hits give high values.
On to `NC(=O)C1CCN(C(=O)c2ccc(F)c(S(=O)(=O)N3CCOCC3)c2)CC1`, for which the inhibition was 10.4% (inactive).

`O=C(N/N=C/c1cccc(O)c1)c1cc2c(ccc3ccccc32)o1`: the inhibition is -13.1% (inactive).

In the case of `CCN(CC)S(=O)(=O)c1ccc(N(C)Cc2ccc(C(F)(F)F)cc2)nc1`, the inhibition was -1.06% (inactive).

Regarding `CCn1c(NC(=O)c2nn(C)cc2Br)nc2ccccc21`, the inhibition is -3.05% (inactive).

As to `C/C(=N\Nc1ncc(Cl)cc1Cl)c1cccs1`, the inhibition was 47.2% (inactive).

For the compound `O=C1/C(=C/c2cccs2)CCc2ccccc21`, the inhibition is 97.7% (active).

For the compound `CC(OC(=O)CN1C(=O)c2ccccc2C1=O)C(=O)c1ccccc1` (configuration not stated), the inhibition is 5.15% (inactive).

`O=C(Oc1ccc(C(=S)N2CCOCC2)cc1)c1ccc(F)cc1`: the inhibition was 2.03% (inactive).

As for `Cc1ccnc(-n2sc3ccccc3c2=O)n1`, the inhibition is -5.5% (inactive).

Consider `O=C(Nc1cc(=O)[nH]c2ncnn12)c1ccccc1Cl`, for which the inhibition was 10.9% (inactive).

As for `Cc1ccc(-c2nc3ccccc3[nH]2)cc1N`, the inhibition is 94.4% (active).

As to `CS(=O)(=O)Nc1cccc(C2=NN(C(=O)c3cccc(F)c3)C(c3cccs3)C2)c1` (configuration not stated), the inhibition is 6.94% (inactive).

As to `CCn1nccc1C(=O)Nc1ccc(S(=O)(=O)NC23CC4CC(CC(C4)C2)C3)cc1`, the inhibition is -4.42% (inactive).

For the compound `CCC(=O)Nc1ccc(C(=O)Nc2cccc(OC)c2)cc1`, the inhibition is 56.2% (active).

Take `Cc1[nH]n(-c2ccc([N+](=O)[O-])cc2)c(=O)c1C=NCCN1CCN(C(=O)c2ccccc2F)CC1`: the inhibition is 82.4% (active).

In the case of `Cc1cc(C)nc(SCc2cn3c(C)cc(C)nc3n2)n1`, the inhibition was 3.49% (inactive).

Take `COc1ccccc1CN(C)C(=O)c1cc2ccccc2o1`: the inhibition was 6.76% (inactive).

As for `Oc1ccccc1-c1cc(-c2ccc(Cl)cc2)n[nH]1`, the inhibition was 92% (active).

As for `COC(=O)C1=C(C)NC(=O)/C1=C/c1ccc(CNS(=O)(=O)c2ccc(C)cc2)o1`, the inhibition was -2.86% (inactive).

As for `CCc1nnc(NC(=O)c2c(O)c3c([nH]c2=O)CCCC3)s1`, the inhibition was -5.71% (inactive).

As for `COc1cccc2sc(Nc3nc(C)c(C(C)=O)s3)nc12`, the inhibition is 69.1% (active).

Regarding `Cc1cc(C)cc(NC(=O)N2CCCCCCC2)c1`, the inhibition was 0.706% (inactive).

As for `O=C(NN=Cc1ccc(N2CCOCC2)cc1)c1cc2ccccc2cc1O`, the inhibition was 4.23% (inactive).

For `COc1cccc(NCCC(=O)c2cccc([N+](=O)[O-])c2)c1`, the inhibition was 13.1% (inactive).

On to `Cc1ccc(S(=O)(=O)N2CCOCC2)cc1NC(=O)CSc1nnc(N)s1`, for which the inhibition was -5.72% (inactive).

Take `CNc1[nH]ncc1[N+](=O)[O-]`: the inhibition is 3.45% (inactive).

Regarding `O=C(COC(=O)c1c2c(nc3ccccc13)CCCC2)c1ccc(Br)s1`, the inhibition is 14.3% (inactive).

Turning to `CC[C@]1(C(=O)OC)[C@H]2C(=O)N(Cc3ccccc3)C(=O)[C@H]2[C@H]2CN=C(SCc3ccc(C#N)cc3)N21`, the inhibition was -3.53% (inactive).

As for `CC1CCc2sc3nc(N4CCN(CCO)CC4)n4ncnc4c3c2C1` (configuration not stated), the inhibition was -6.6% (inactive).

In the case of `COc1cc(Cl)c(C)cc1NC(=O)CN1CCCCCC1`, the inhibition was 7.89% (inactive).

As for `CC(C)(C)NS(=O)(=O)c1ccc(NC(=O)C2CCCO2)cc1` (configuration not stated), the inhibition is 3.51% (inactive).

Take `O=C(COC(=O)/C=C/c1cccs1)NC1CCCCC1`: the inhibition was 6.28% (inactive).

Regarding `O=C(Nc1cccc([N+](=O)[O-])c1)c1ccc2c(c1)OCO2`, the inhibition was 66.9% (active).

With `COc1ccccc1OCc1nc2ccccc2s1`, the inhibition is 97.3% (active).

For the compound `CCOC(=O)c1sc(NC(=O)c2ccncc2)nc1C`, the inhibition was 91.1% (active).

Regarding `CN1CCN(S(=O)(=O)c2ccc(Nc3ccc(F)cc3)nc2)CC1`, the inhibition is -1.19% (inactive).

Regarding `Cc1nc(Cl)cc(N/N=C/c2ccccc2)n1`, the inhibition was 4.74% (inactive).

For the compound `COC(=O)Cc1csc(/N=C/c2c(O)n(-c3cccc(C(F)(F)F)c3)c(=O)c3ccccc23)n1`, the inhibition was -1.46% (inactive).

`CCN1CCN(c2nc(Nc3cccc(F)c3)nc(N)c2[N+](=O)[O-])CC1`: the inhibition was -8.75% (inactive).

Regarding `COc1cc(NC(=O)c2cc([N+](=O)[O-])ccc2Br)ccc1NC(=O)c1ccco1`, the inhibition is -5.49% (inactive).

As for `CCN(CC(=O)Nc1ccccc1C(F)(F)F)C(=O)C1CCN(C(=O)Nc2ccccc2)CC1`, the inhibition is 3.1% (inactive).

As to `CN(C)NC(=O)C(NC(=O)c1ccc(N)cc1)C12CC3CC(CC(C3)C1)C2` (configuration not stated), the inhibition is -0.0401% (inactive).

For `Cc1c(-c2ccccc2)n[nH]c1C(=O)N=Nc1c(O)[nH]c2ccccc12`, the inhibition was 84.6% (active).

As for `CC(C)n1cnc2c(NCc3ccccc3)cc(OCC3CCN(C)CC3)cc21`, the inhibition is 52.7% (active).

For `Cc1csc(NC(=O)c2ccc(C)s2)n1`, the inhibition was 0.528% (inactive).

Take `CN(Cc1nc2ccccc2s1)C(=O)c1ccc(F)cc1`: the inhibition is 0.624% (inactive).

For the compound `CC12C(=O)N(c3ccccc3)C(=O)C1C(c1ccccc1)N1CCCN12` (configuration not stated), the inhibition is -4.08% (inactive).

As for `Cc1cc(N/C=C\C(=O)c2ccc(Cl)c(Cl)c2)no1`, the inhibition is 10.2% (inactive).

With `COc1ccccc1C(=O)Nc1ccc(C)c(S(=O)(=O)N2CCCCC2)c1`, the inhibition was -5% (inactive).

For `Cc1ccc(-c2csc(NC3OC(=O)c4ccccc43)n2)cc1` (configuration not stated), the inhibition was -11.5% (inactive).

Take `COc1cc(S(=O)(=O)N2CCN=C2c2ccccc2)ccc1Cl`: the inhibition was -10% (inactive).

Consider `COc1ccccc1C(CNC(=O)c1cccc(S(=O)(=O)Nc2ccc(F)cc2)c1)N(C)C` (configuration not stated), for which the inhibition is -6.57% (inactive).

In the case of `COc1ccc(-c2cc3ccc(OCc4nn[nH]n4)cc3oc2=O)cc1`, the inhibition was 51% (active).

For the compound `CCNc1nc(N)nc(-c2cc(Cl)ccc2OC)n1`, the inhibition is 3.35% (inactive).

With `COC(=O)CN1C(=O)[C@H]2[C@@H](/C=C/c3ccccc3)N3C(=O)CN(CC4CC4)C(=O)[C@@]3(Cc3ccccc3)[C@H]2C1=O`, the inhibition is -16.2% (inactive).

On to `O=C(NC(=O)c1ccccc1)Nc1ccccc1O`, for which the inhibition is 55.8% (active).

`O=C(O)c1ccc(N/N=C/c2ccc3ncccc3c2)cc1`: the inhibition is 99.3% (active).

`Cc1ccc(CNC(=O)C2CCCN2C(=O)NCc2ccccc2)cc1` (configuration not stated): the inhibition is -3.49% (inactive).

Consider `C/C(=N\Nc1nncc2ccccc12)c1ccc(Cl)c([N+](=O)[O-])c1`, for which the inhibition is 5.32% (inactive).

In the case of `CCOC(=O)N1CCN(C(=O)COc2ccc3oc4c(c3c2)CCCC4)CC1`, the inhibition was -3.39% (inactive).

On to `CNC(=S)Nc1ccc([N+](=O)[O-])cc1`, for which the inhibition is -6.08% (inactive).

Consider `CN(C)c1ccc(/C=C/C(=O)c2ccc(O)cc2)cc1[N+](=O)[O-]`, for which the inhibition was -14.8% (inactive).

Turning to `O=C(Nc1ccc2sc3ccccc3c(=O)c2c1)c1ccccc1Cl`, the inhibition is 51.8% (active).

Take `COc1cccc(-c2nnc(SCCOc3ccc4c(C)cc(=O)oc4c3)o2)c1`: the inhibition is 7.33% (inactive).

For the compound `Nc1c(C(=O)c2cccs2)sc2nsc(SCCN3CCCCC3)c12`, the inhibition was 9.3% (inactive).

For the compound `CC(C)(C)c1ccc(C(=O)NCc2ccco2)cc1`, the inhibition is -16.4% (inactive).

As for `COc1ccc(N2CCN(C(=O)c3cn(C)c4ccc(S(=O)(=O)N5CCOCC5)cc4c3=O)CC2)cc1`, the inhibition is 8.09% (inactive).

Take `Cn1ncc(N2CCN(S(=O)(=O)c3ccc(Br)cc3)CC2)c(Cl)c1=O`: the inhibition is -5.83% (inactive).

Take `c1c2c(cc3sc(N4CCCCC4)nc13)OCCO2`: the inhibition was 97.8% (active).

Consider `COc1ccc(C(=O)Nc2ccccc2C(=O)N/N=C/c2ccccc2OC)cc1`, for which the inhibition is 64.8% (active).

Take `COc1ccc(N(CC(=O)NC2CCCCC2)C(=O)CNC(=O)c2ccco2)c(OC)c1`: the inhibition is 6.97% (inactive).

With `Nc1ccc(-c2nnc(-c3ccc(-c4ccccc4)cc3)o2)cc1`, the inhibition is 70.3% (active).

Take `Cc1nc2nc(C)c(NS(=O)(=O)c3ccc(C(C)(C)C)cc3)c(=O)n2[nH]1`: the inhibition is -0.191% (inactive).

With `Cc1ccc(S(=O)(=O)CCC(=O)Nc2nnc(CC(C)C)s2)cc1`, the inhibition is 10.9% (inactive).

For `CC(C)(C)NC(=O)c1ccc(Cn2cc(C(F)(F)F)ccc2=O)cc1`, the inhibition was -6.25% (inactive).

For `O=C(NCc1cccnc1)C(=O)Nc1nc(-c2ccccc2)cs1`, the inhibition is 3.71% (inactive).

Take `COc1cc(/C=N/NC(=O)CCc2n[nH]c(=O)[nH]c2=O)ccc1O`: the inhibition is 2% (inactive).

As to `O=S(=O)(c1ccc(F)cc1)N1CCN(C(=S)NCc2ccco2)CC1`, the inhibition was -0.183% (inactive).

On to `O=C(NCCC1=CCCCC1)c1ccc(-n2cncn2)cc1`, for which the inhibition is -9.22% (inactive).

As for `COc1cc(NC(=O)CCS(=O)(=O)c2ccc3c(c2)oc(=O)n3C)cc(OC)c1`, the inhibition is 1.53% (inactive).

In the case of `COc1ccc(C(=O)Nc2cccc(NC(=O)c3ccc(OC)cc3OC)n2)c(OC)c1`, the inhibition is 0.763% (inactive).

As for `COc1cccc(/C=C/c2ccc3ccccc3n2)c1OC(C)=O`, the inhibition is -1.58% (inactive).

As to `O=C(O)c1ccc(N=NN2CCOCC2)cc1`, the inhibition was -2.47% (inactive).

In the case of `Cn1nc(-c2ccccc2)c(-c2nc(-c3ccc(Cl)cc3)no2)c1Cl`, the inhibition was 1.67% (inactive).

For `OC(c1nnc(-c2ccccc2)o1)c1cccs1` (configuration not stated), the inhibition is 2.83% (inactive).

For `O=c1c2cc(-c3ccccc3)sc2nc2n1N=C(c1cccs1)CS2`, the inhibition was 74.3% (active).

Regarding `Cc1nc(-c2ccccc2)sc1C1(C)CC(c2cccnc2)=NO1` (configuration not stated), the inhibition is -12.6% (inactive).

As to `O=C(Nc1ccccc1)c1nnsc1S(=O)(=O)c1ccc(Cl)cc1`, the inhibition was 7.61% (inactive).

Take `Clc1ccc(-c2csc(-c3ccncc3)n2)cc1`: the inhibition was -6.3% (inactive).

On to `Cc1[nH]n(C)c(=O)c1N=Nc1ccc(S(C)(=O)=O)cc1`, for which the inhibition is 0% (inactive).

Regarding `COc1ccc(/C(C)=N\NC(=O)c2ccc(-c3ccccc3)cc2)c(F)c1`, the inhibition was 3.63% (inactive).

In the case of `CCC1C/C(=C/c2cccs2)C(=O)/C(=C/c2cccs2)C1` (configuration not stated), the inhibition was 1.12% (inactive).

Take `CN1CCN(c2ccc(NC(=O)c3ccc4c(c3)OCCO4)cc2Cl)CC1`: the inhibition is -1.01% (inactive).

Take `O=C(O)c1ccc(/C=N/Nc2nc(N3CCCCC3)nc(N3CCCCC3)n2)cc1`: the inhibition is -3.32% (inactive).

Consider `Cc1ccc2nc(-c3ccc(Br)cc3)cn2c1`, for which the inhibition is 89.3% (active).

Turning to `Cc1noc(C)c1CSCC(=O)Nc1nc2ccc(Oc3ccccc3)cc2s1`, the inhibition was 7.89% (inactive).

Take `O=[N+]([O-])c1ccc2c(c1)Nc1nc3ccccc3nc1N2`: the inhibition is -3.53% (inactive).
